# Results filed as inconclusive are left out. A call without a number means that no potency is given here. Active and inactive are the calls of the source. Calls come from the whole dose curve; as a rule, active = well fitted cell-killing curve with a large enough effect; inconclusive = small, poorly fitted or top-dose-only effect, or effect the other way; inactive = no such curve, though single readings can be large or run the other way.
# Assay: Quantitative High-Throughput drug screen in 47 multiple myeloma cell lines against the NCATS MIPE library collection: JIM1_ECACC cell viability assay (AID 1918964)
# Details: JIM1 myeloma viability, CellTiter-Glo ATP luminescence, 48 h; series mostly up to 45.8 µM
# Summary of the method: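 Relative luminescence from CellTiter-Glo served as the viability signal, referenced to DMSO-treated (100%) and cell-free medium (0%) controls. Treatment lasted 48 hours at 37C with 500 cells per well.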
# Potency is the fitted concentration of half-maximal effect.
row,Compound,Potency
1,COc1cc2nccc(Oc3ccc(NC(=O)Nc4ccc(F)cc4F)c(F)c3)c2cc1OC,inactive
2,N#Cc1c(N(CC(=O)O)CC(=O)O)sc(C(=O)O)c1CC(=O)O,5.9 µM (active)
3,CC1C(=O)OC2C(O)C34C5CC(C(C)(C)C)C36C(OC(=O)C6O)OC4(C(=O)O5)C12O (stereo not drawn),inactive
4,O=C(Nc1cccc(C(F)(F)F)c1)Nc1cc(S(=O)(=O)NC2CC2)ccc1-c1ccsc1,inactive
5,O=C(O)c1ccc(O)c2ncc(N3CCOCC3)cc12,20.9 µM (active)
6,CN(C)c1ccc(-c2nc3ncc(Cl)c(N4CCN(CC(=O)Nc5nccs5)CC4)c3[nH]2)cc1,inactive
7,OC[C@H]1O[C@@H](OCCc2ccc(O)cc2)[C@H](O)[C@@H](O)[C@H]1O,inactive
8,Oc1cc(O)cc(C=Cc2ccc(O)c(O)c2)c1,16.6 µM (active)
9,Cc1c(-c2cccc3c(CCCOc4cccc5ccccc45)c(C(=O)O)n(Cc4cccnc4)c23)c(COc2ccc(N3CCN([S+](=O)([O-])N(C)C)CC3)cc2)nn1C,inactive
10,CC(=O)OCC(=O)[C@@]1(O)CC[C@H]2[C@@H]3CCC4=CC(=O)C=C[C@]4(C)[C@@H]3[C@@H](O)C[C@@]21C,inactive
11,NS(=O)(=O)c1cc(Cl)c(Cl)c(S(N)(=O)=O)c1,inactive
12,CC[C@H](C)C(=O)O[C@H]1C[C@H](O)C=C2C=C[C@H](C)[C@H](CC[C@@H](O)C[C@@H](O)CC(=O)O)[C@H]21,inactive
13,CC(C)[C@H](O)C(=O)N[C@@H](C)C(=O)N[C@@H]1C(=O)N(C)CCc2ccccc21,inactive
14,CN[C@H]1[C@@H](O[C@@H]2[C@H](O[C@@H]3[C@@H](O)[C@@H](O)[C@@H](N=C(N)N)[C@@H](O)[C@@H]3N=C(N)N)O[C@H](C)[C@@]2(O)C=O)O[C@@H](CO)[C@@H](O)[C@H]1O,inactive
15,CC(NCCc1ccc(O)cc1)C(O)c1ccc(O)cc1 (stereo not drawn),inactive
16,Cc1ccccc1-n1c(Cn2nc(-c3cccc(O)c3)c3c(N)ncnc32)nc2cccc(C)c2c1=O,1.18 µM (active)
17,C=CCc1cccc(C=NNC(=O)CN2CCN(Cc3ccccc3)CC2)c1O,5.26 µM (active)
18,CCOC(=O)N1CCN([N+]([O-])=NOc2cc(ON=[N+]([O-])N3CCN(C(=O)OCC)CC3)c([N+](=O)[O-])cc2[N+](=O)[O-])CC1,inactive
